Reference: PubChem BioAssay (NCI)
This is part of a sample that, as a whole, favours compounds with a hit. Of some 83,000 tested, about 20% had one in any assay.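 Interpretation: 100, growth as untreated; towards 0, rising growth inhibition; 0, no net growth; 0 to -100, cell death. Compounds scoring below 10 were considered active.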 Values without a mark were called inactive. Activity calls are given as the source filed them.

What was measured:
Assay in all cases: NCI-60 one-dose screen, 48 h (100 = growth as untreated, 0 = no growth, -100 = all killed)
Conditions in all cases: 10 µM unless noted
HCT-15 colon = tested on: HCT-15 colon
HT29 colon = tested on: HT29 colon
SNB-75 CNS = tested on: SNB-75 CNS
SNB-19 CNS = tested on: SNB-19 CNS
U251 CNS = tested on: U251 CNS
PC-3 prostate = tested on: PC-3 prostate
SK-MEL-5 melanoma = tested on: SK-MEL-5 melanoma
UACC-62 melanoma = tested on: UACC-62 melanoma
LOX IMVI melanoma = tested on: LOX IMVI melanoma
SK-MEL-28 melanoma = tested on: SK-MEL-28 melanoma

Compound	growth (HCT-15 colon)	growth (HT29 colon)	growth (SNB-75 CNS)	growth (SNB-19 CNS)	growth (U251 CNS)	growth (PC-3 prostate)	growth (SK-MEL-5 melanoma)	growth (UACC-62 melanoma)	growth (LOX IMVI melanoma)	growth (SK-MEL-28 melanoma)
CCOC(=O)c1cn2ncnc(Oc3ccc(NC(=O)NCCN4CCN(C)CC4)c(Cl)c3)c2c1C	39.6%	19.7%	86.3%	87.7%	63.3%	50.5%	47.6%	34%	66.2%	
CCOc1ccc2nc(SCc3nc4n(n3)S(=O)(=O)c3ccccc3N4C)sc2c1	26.9%	62.3%	-15% (active)	30.6%	16.3%	19.5%	-23.9% (active)	25.9%	19.8%	
Cc1ccc2sc3c(NCCCN)nc4ccccc4c3c(=O)c2c1	-12.2% (active)	-47.4% (active)	78.1%	74.6%	6.32% (active)	65.4%	90.6%	94.1%	-97.7% (active)	
Nc1nc(-c2cccc3ccccc23)cc2ccccc12	3.98% (active)	1.11% (active)	7.16% (active)	12%	16.3%	20.5%	11%	23.5%	20.9%	
O=C(O)CCC/C=C\C[C@H]1C=CC(=O)/C1=C/C[C@@H](O)CCc1cccc(C(F)(F)F)c1	-55.8% (active)	-8.89% (active)	72.8%	7.63% (active)	-71.1% (active)	-19.3% (active)	-85.9% (active)	-62.2% (active)	-60.9% (active)	
C#Cc1cccc(NC(=O)c2ccc(NC(=O)C=C)cc2)c1	60.9% [8.25 µM]	44% [8.25 µM]	39.4% [8.25 µM]	84.5% [8.25 µM]	80.6% [8.25 µM]	67.7% [8.25 µM]	97.7% [8.25 µM]	73.9% [8.25 µM]	79.6% [8.25 µM]	
COc1cc(C(=O)N/N=C/c2cc3cc(OCc4ccccc4)ccc3nc2OC)cc(OC)c1OC	80.3%	82.9%	77.7%	90.3%	84.8%	68.1%	63.7%	84.3%	81.9%	
COc1cc2cc(Oc3ccc(NC(=O)Nc4cccc(C(F)(F)F)c4)cc3)c(C)nc2cc1OCCN1CCOCC1	27.2%	35.3%	77.8%	30.7%	28%	15.7%	6.62% (active)	50.8%	38.2%	
CCN1C(=O)N(CC)C2Nn3c(s/c(=C4\C(=O)N(CC(C)C)c5ccccc54)c3=O)=NC21 (stereo not given)	27.3%	86.4%	14.1%	54.7%	36.3%	38.1%	39.9%	45.3%	54.2%	
COC(=O)c1ccc2[nH]c(O)c(C(=Nc3ccc(N(C)C(=O)CN4CCN(C)CC4)cc3)c3ccccc3)c2c1	12.3%	21.3%	-4.83% (active)	42.6%	31.4%	36.3%	38.3%	74.6%	16.3%	
CCc1ccccc1-n1c(N)c(C#N)c(-c2ccc(Cl)cc2)c(C#N)c1=O	108%	102%	90.5%	111%	119%	80.6%	106%	98.6%	100%	
Cc1ccc(C(=O)N/N=C/c2cccc([N+](=O)[O-])c2)cn1	109%	114%	94.2%	98.5%	107%	95.4%	98.9%	98.1%	105%	
Fc1cc2c(cc1Cl)N(c1ncnc3ccc(-c4cnc5cnccn45)cc13)CC2	99.1%	87.9%	69.2%	86.2%	91.1%	81.9%	95.3%	80.5%	91%	
O=C1CCC/C=C\C[C@H]2C=CC(=O)/C2=C/C[C@H](CCc2cccc(C(F)(F)F)c2)O1	-10.8% (active)	-31.9% (active)	15.2%	-17.1% (active)	-93% (active)	-20.7% (active)	-82.8% (active)	-45.9% (active)	-72.6% (active)	-39.5% (active)
COc1ccc(-c2ncnc3c2ncn3CC#CCCl)cc1	49.6%	93.9%	93.5%	72.5%	29.4%	57.1%	62.5%	51.2%	-31.7% (active)	
CCc1nnc(NC(=O)c2nnn(-c3ccccc3)c2-c2ccco2)s1	51.5%	109%	89.6%	93.9%	84%	64.7%	83.2%	86.5%	89%	
Cc1cccc2c3c(sc12)C(c1ccc(Cl)cc1)C(C#N)=C(N)O3 (stereo not given)	10.3%	6.24% (active)	4.24% (active)	27.6%	27.2%	16.2%	27.1%	17.6%	18.4%	58.6%
CN1CCN(Cc2ccc(NC(=O)c3ccc(C(C)(C)C)c(C#Cc4cnc5cccnn45)c3)cc2C(F)(F)F)CC1	-73.2% (active)	-83.5% (active)	74.8%	-63.1% (active)	-87.9% (active)	-65.6% (active)	-60.3% (active)	-71% (active)	-87.7% (active)	
O=C1c2ccccc2NC(n2sc3ccccc3c2=O)N1c1ccccc1 (stereo not given)	91.5%	90.6%	94%	101%	104%	92.9%	105%	93.3%	87.9%	
CC(C)n1cnc2c(Nc3cccc(Cl)c3)nc(N[C@H]3CCCC[C@@H]3N)nc21	58.1%	11.3%	32.8%	59.7%	57.3%	54.3%	53.3%	68.3%	45.2%	
COc1ccc(-c2[nH]ncc2-c2cc3c(c(OC)c2)OCC(=O)N3)cc1	23.7%	37.2%	-20.2% (active)	24.7%	11.3%	17.6%	11.9%	25.3%	41.7%	57.6%
Cc1[nH]c(C(=O)Nc2ccc(C(=O)NCCN)cc2OC(C)C)c(Cl)c1Cl	34.3%	2.87% (active)	78.4%	52%	-21.4% (active)	45%	71.2%	84%	-95.1% (active)	
COc1ccc(-c2cc(-c3ccc(Cl)cc3)c(C#N)c(=O)n2CCCCCC(=O)Nc2ccccc2N)cc1	23.1%	14.8%	-6.08% (active)	70.7%	48.8%	39.5%	-79.7% (active)	4.17% (active)	-54.2% (active)	
Cc1ccc2nc(NC(=O)CSc3nc(Cl)c(C#N)c(-c4ccccc4)n3)sc2c1	99.8%	102%	95.9%	96%	99.1%	89.5%	102%	88.3%	94.3%	
CCc1ccc(Oc2c(-c3ccc(OCCc4cccc(C(F)(F)F)c4)cc3O)n[nH]c2C(F)(F)F)cc1	23.8%	86.1%	63.3%	39.8%	12.1%	46.1%	42%	18.6%	17.6%	
CNC(=O)c1cc(-n2ccc3cc(NC(=O)c4ccc(N5CCOCC5)c(C(F)(F)F)c4)ccc32)ccn1	43.2%	25.1%	85.9%	81.1%	50.3%	18%	24.6%	38.7%	36.1%	
Cc1ccc2sc3c(NCCN)nc4ccccc4c3c(=O)c2c1	29%	10.8%	77.2%	81%	49.7%	79.5%	95.6%	99.4%	15.6%	
Cc1nn(-c2ccccc2)c2c1N=c1s/c(=C\c3ccc(C(F)(F)F)cc3)c(=O)n1CN2	70.1%	77.6%	78%	84.4%	73.6%	37.2%	31.1%	59.2%	56.7%	
